# A number with no mark means an inactive call. Results filed as inconclusive are left out. Where a call stands in place of a potency, no number is given. Active and inactive are the calls of the source. Unless noted, calls follow the shape of the dose curve; as a rule, active = well fitted curve in the direction sought with a large enough effect in the repeat runs; inconclusive = weak or mixed curves; inactive = no such curve, though single readings can be large; an effect the other way counts as inactive or inconclusive.
# Assays:
# [1] = qHTS assay to identify small molecule agonists of H2AX (AID 1224845; active = well fitted activation curve with a large enough effect in the signal ratio in the repeat runs, not every such curve was filed as active; the % refers to the signal ratio)
# Outline: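 Wild-type CHO-K1 cells, plated overnight, exposed 3hr at 37C to 15 concentrations (0.76% DMSO final). Lysed, then HTRF anti-pH2AX (S139) cryptate and anti-H2AX-d2 antibodies, 24 hr room temperature; 665/620 nm emission read.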
# [2] = qHTS assay to identify small molecule agonists of H2AX - cell viability counter screen (AID 1224847; calls by dose curve; also: nearly all actives have a fitted effect of over 30% in size; also: potency is read from the fitted curve at half-maximal effect)
# Outline: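 Wild-type CHO-K1 cells (10% FBS medium) were plated overnight at 37C, exposed to compounds at 15 concentrations for 3 hr at 37C (0.76% DMSO final), and viability was read as CellTiter-Glo luminescence after 30 min at room temperature.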
# [3] = qHTS RealTime-Glo MT Cell Viability Assay in HepG2 cells - 24 hour (AID 1224867); also: nearly all actives have a fitted effect of over 50% in size
# Outline: (§1)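 HepG2 cells were seeded at 600 cells/well together with NanoLuc luciferase and a cell-permeant prosubstrate, preincubated 5 h at 37 C/5% CO2, then pin-dosed with compounds in DMSO. Nonlytic luminescence from viable cells was read at each time point.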
# [4] = A CellTox Green Cytotoxicity Assay to monitor cytotoxicity in HEK293 cells - 0 hour (AID 1224869); also: nearly all actives have a fitted effect of over 50% in size
# Outline: (§2)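 Cells (HEK293, 600/well) and dye reagent are dispensed together. After 5 h at 37 C, 23 nL compound is pinned in. Plates stay at 37 C for 40 h with fluorescence read at 0h, 8h, 16h, 24h, 32h and 40h.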
# [5] = qHTS RealTime-Glo MT Cell Viability Assay in HepG2 cells - 40 hour (AID 1224870); also: nearly all actives have a fitted effect of over 50% in size
# Outline: (§3)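 HepG2 cells (600/well) mixed with RealTime-Glo MT reagent, settled 5 h at 37 C/5% CO2 before compound addition. Nonlytic NanoLuc luminescence from viable-cell prosubstrate reduction read repeatedly during 40 h treatment at 37 C.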
# [6] = A CellTox Green Cytotoxicity Assay to monitor cytotoxicity in HEK293 cells - 40 hour (AID 1224871); also: nearly all actives have a fitted effect of over 45% in size; also: potency is read from the fitted curve at half-maximal effect
# Outline: as §2
# [7] = qHTS RealTime-Glo MT Cell Viability Assay in HEK293 cells - 16 hour (AID 1224872); also: top concentration of the series differs between compounds; nearly all actives have a fitted effect of over 50% in size
# Outline: (§4)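 HEK293 cells were seeded at 600 cells/well together with NanoLuc luciferase and cell-permeant prosubstrate, preincubated 5 h at 37 C/5% CO2, then given compound in DMSO by pintool. Luminescence from viable-cell prosubstrate reduction was read repeatedly over 40 h.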
# [8] = qHTS RealTime-Glo MT Cell Viability Assay in HepG2 cells - 8 hour (AID 1224873); also: nearly all actives have a fitted effect of over 55% in size
# Outline: as §3
# [9] = qHTS RealTime-Glo MT Cell Viability Assay in HEK293 cells - 40 hour (AID 1224874); conditions: RealTime-Glo luminescence; max response: hits give low values; also: nearly all actives have a fitted effect of over 50% in size; also: potency is read from the fitted curve at half-maximal effect
# Outline: (§5)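 Real-time viability in HEK293: signal arises when living cells convert a prosubstrate for NanoLuc in the medium, so luminescence tracks viable cell number. Compound (23 nL, DMSO) added 5 h post-seeding; kinetic reads at 0–40 h, 37 C.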
# [10] = A CellTox Green Cytotoxicity Assay to monitor cytotoxicity in HEK293 cells - 24 hour (AID 1224875); also: nearly all actives have a fitted effect of over 45% in size; also: potency is read from the fitted curve at half-maximal effect
# Outline: as §2
# [11] = A CellTox Green Cytotoxicity Assay to monitor cytotoxicity in HepG2 cells - 16 hour (AID 1224876); also: nearly all actives have a fitted effect of over 45% in size
# Outline: (§6)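 Cells and non-lytic dye reagent are dispensed together (600 HepG2 cells/well) and incubated 5 h before DMSO compound transfer. Kinetic fluorescence is then recorded in the same wells during 40 h at 37 C.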
# [12] = A CellTox Green Cytotoxicity Assay to monitor cytotoxicity in HepG2 cells - 24 hour (AID 1224878); also: nearly all actives have a fitted effect of over 45% in size; also: potency is read from the fitted curve at half-maximal effect
# Outline: as §6
# [13] = A CellTox Green Cytotoxicity Assay to monitor cytotoxicity in HepG2 cells - 40 hour (AID 1224879); also: nearly all actives have a fitted effect of over 40% in size; also: potency is read from the fitted curve at half-maximal effect
# Outline: as §6
# [14] = qHTS RealTime-Glo MT Cell Viability Assay in HEK293 cells - 0 hour (AID 1224880)
# Outline: as §5
# [15] = A CellTox Green Cytotoxicity Assay to monitor cytotoxicity in HEK293 cells - 32 hour (AID 1224881); also: nearly all actives have a fitted effect of over 40% in size; also: potency is read from the fitted curve at half-maximal effect
# Outline: as §2
# [16] = qHTS RealTime-Glo MT Cell Viability Assay in HepG2 cells - 32 hour (AID 1224877); also: nearly all actives have a fitted effect of over 55% in size
# Outline: as §1
# [17] = qHTS assay to identify small molecule agonists of the estrogen related receptor (ERR) signaling pathway from Tox21 library (AID 1224849; calls by dose curve; also: nearly all actives have a fitted effect of over 15% in size); conditions: ERR reporter cell line, ONE-Glo luciferase, 18 h; at 92.4 µM (top of the series) unless noted
# Outline: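 Cells carrying the ERR reporter were plated and allowed to settle for 6 h, exposed to library compounds for 18 h at 37 C, then lysed with ONE-Glo and luminescence measured.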
# [18] = qHTS assay to identify small molecule agonists of the hypoxia (HIF-1) signaling pathway (AID 1224846; active = well fitted activation curve with a large enough effect in the signal ratio in the repeat runs, not every such curve was filed as active; the % refers to the signal ratio)
# Outline: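 Compounds from the Tox21 10K library, dissolved in DMSO, are tested for induction of a hypoxia response element–controlled beta-lactamase reporter in ME-180 cells. Exposure lasts 17 hrs at 37C after a 5 hr settling period, followed by CCF4-AM FRET substrate.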
# [19] = qHTS assay to identify small molecule antagonists of the estrogen related receptor (ERR) signaling pathway from Tox21 library (AID 1224848); also: nearly all actives have a fitted effect of over 50% in size; also: potency is read from the fitted curve at half-maximal effect
# Outline: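 Compounds dissolved in DMSO are pin-transferred onto ERR reporter cells (2,000 per well) that have settled for 6 h at 37 C. Plates then incubate 18 h at 37 C before ONE-Glo luciferase reagent and a luminescence read 30 min later.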
# [20] = qHTS RealTime-Glo MT Cell Viability Assay in HEK293 cells - 32 hour (AID 1224868)
# Outline: as §4
structure (smiles),measurement,setting,value
O=C(O)c1ccco1,Potency,[1],inactive
same,Potency,[2],inactive
same,Potency,[3],inactive
same,Potency,[4],inactive
same,Potency,[5],inactive
same,Potency,[6],inactive
same,Potency,[7],inactive
same,Potency,[8],inactive
same,max response,[9],9.61%
same,Potency,[10],inactive
same,Potency,[11],inactive
same,Potency,[12],inactive
same,Potency,[13],inactive
same,Potency,[14],inactive
same,Potency,[15],inactive
COc1cc2nc(N3CCN(C(=O)C4COc5ccccc5O4)CC3)nc(N)c2cc1OC (stereo not given),Potency,[1],inactive
same,Potency,[2],inactive
same,Potency,[3],inactive
same,Potency,[4],inactive
same,Potency,[5],inactive
same,Potency,[6],inactive
same,Potency,[8],inactive
same,Potency,[9],23.9 µM (active)
same,Potency,[10],inactive
same,Potency,[11],inactive
same,Potency,[16],inactive
same,Potency,[12],23.9 µM (active)
same,Potency,[13],23.9 µM (active)
same,Potency,[15],inactive
CCCCCCCCCCCCN1CCCCCC1=O,Potency,[1],inactive
same,"activity change, positive = activation",[17],-23.3%
same,Potency,[3],inactive
same,Potency,[4],inactive
same,Potency,[5],inactive
same,Potency,[6],inactive
same,Potency,[8],inactive
same,Potency,[10],inactive
same,Potency,[15],inactive
Nc1cc(C(=O)O)c(O)c(S(=O)(=O)O)c1,Potency,[18],inactive
same,Potency,[2],inactive
same,Potency,[19],inactive
same,"activity change, positive = activation",[17],7.51%
same,Potency,[3],inactive
same,Potency,[20],inactive
same,Potency,[4],inactive
same,Potency,[5],inactive
same,Potency,[6],inactive
same,Potency,[8],inactive
same,max response,[9],9.59%
same,Potency,[10],inactive
same,Potency,[11],inactive
same,Potency,[16],inactive
same,Potency,[13],inactive
same,Potency,[15],inactive
COc1cc2nc(Cl)nc(N)c2cc1OC,Potency,[1],inactive
same,Potency,[2],inactive
same,Potency,[4],inactive
same,Potency,[5],inactive
same,Potency,[6],inactive
same,Potency,[8],inactive
same,Potency,[10],inactive
same,Potency,[11],inactive
same,Potency,[16],inactive
same,Potency,[12],inactive
same,Potency,[13],inactive
same,Potency,[15],inactive
COc1ccc(C(=O)N2CCN(CC(=O)N3CCOCC3)CC2)cc1,Potency,[18],inactive
same,Potency,[2],inactive
same,Potency,[19],inactive
same,"activity change, positive = activation",[17],4.84% [at 42.5 µM]
same,Potency,[3],inactive
same,Potency,[20],inactive
same,Potency,[4],inactive
same,Potency,[5],inactive
same,Potency,[6],inactive
same,Potency,[7],inactive
same,Potency,[8],inactive
same,max response,[9],2.37%
same,Potency,[10],inactive
same,Potency,[11],inactive
same,Potency,[16],inactive
same,Potency,[12],inactive
same,Potency,[13],inactive
same,Potency,[14],inactive
same,Potency,[15],inactive
CCCCCCCCCCCCCCCCOS(=O)(=O)O,Potency,[1],inactive
same,"activity change, positive = activation",[17],-16% [at 42.5 µM]
same,Potency,[3],inactive
same,Potency,[20],inactive
same,Potency,[4],inactive
same,Potency,[5],inactive
same,Potency,[6],21.3 µM (active)
same,Potency,[7],inactive
same,Potency,[8],inactive
same,max response,[9],-27.5%
same,Potency,[10],19 µM (active)
same,Potency,[16],inactive
same,Potency,[14],inactive
same,Potency,[15],21.3 µM (active)
CCN(CC)c1ccc(C(=C2C=CC(=[N+](CC)CC)C=C2)c2cc(S(=O)(=O)O)ccc2S(=O)(=O)[O-])cc1,Potency,[18],inactive
same,Potency,[2],22 µM (active)
same,Potency,[19],11.9 µM (active)
same,"activity change, positive = activation",[17],-45.9% [at 42.5 µM]
same,Potency,[3],inactive
same,Potency,[20],inactive
same,Potency,[4],inactive
same,Potency,[5],inactive
same,Potency,[6],inactive
same,Potency,[8],inactive
same,max response,[9],0.738%
same,Potency,[10],inactive
same,Potency,[16],inactive
same,Potency,[13],inactive
same,Potency,[14],inactive
same,Potency,[15],inactive
